Results reported in the supplement of paper PMC12819154, “High-throughput peptide-centric local stability assay extends protein–ligand identification to membrane proteins, tissues and bacteria” (Nature Structural & Molecular Biology, 2025).

molecular target: UniProt P0AEZ1; experiment: log2 fold change of tryptic peptide abundance, ligand vs vehicle (limited proteolysis) (log2 ratio); higher = more trypsin-susceptible (destabilized); settings: peptide sequence: DYWNNGIR; peptide start residue: 105; ligand concentration: 5 mM; sample: E. coli desalted lysate; replicate design: treated before aliquoting
Protocol: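 HT-PELSA: desalted E. coli K-12 BW25113 lysate (with 12 mM MgCl2) incubated with 5 mM ATP (pH 7) or water for 30 min at 25 C, then a 4 min trypsin pulse at 22 C. Peptides were quantified by DIA-MS (4 replicates). Value is the peptide log2 fold change (treated/control); negative = stabilized. Scale: negative = ligand-stabilized region.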
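Also: lysate desalted by size exclusion to strip endogenous ATP, peptide intensities built from DIA-NN precursor signals, and peptides missing any value discarded before comparison.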

UniProt P0AEZ1, sequence (P0AEZ1 whole entry): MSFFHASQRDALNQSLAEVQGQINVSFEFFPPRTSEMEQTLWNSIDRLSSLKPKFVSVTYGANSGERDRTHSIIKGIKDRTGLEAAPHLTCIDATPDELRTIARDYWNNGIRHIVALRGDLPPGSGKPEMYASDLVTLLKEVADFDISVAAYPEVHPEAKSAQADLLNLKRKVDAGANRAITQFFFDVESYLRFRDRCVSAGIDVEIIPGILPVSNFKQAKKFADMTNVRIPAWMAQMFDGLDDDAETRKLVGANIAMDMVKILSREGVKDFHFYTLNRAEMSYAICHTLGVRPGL

SMILES	log2 fold change
Nc1ncnc2c1ncn2[C@@H]1O[C@H](COP(=O)(O)OP(=O)(O)OP(=O)(O)O)[C@@H](O)[C@H]1O [adenosine 5'-triphosphate]	-1.01
